Assay results reported in the supplement of paper PMC9950053.
Counter-ions that a name gives are not always drawn.

Test system: Danio rerio larvae (5 dpf)
Assay: combined optomotor response (time in upper well half, down vs up moving lines, periods 7-14) minus DMSO control (percentage points); higher = stronger optomotor response than DMSO larvae
Conditions: 10 µM; exposure time: 3 h pre-incubation + 3 h imaging

**Q.** How did the combined optomotor response turn out when `CN1CCC[C@@H]1Cc1c[nH]c2ccc(CCS(=O)(=O)c3ccccc3)cc12` [Eletriptan hydrobromide] was run?
**A.** -0.376

**Q.** Which combined optomotor response does the source give for `OCCOCCN1CCN(C2=Nc3ccccc3Sc3ccccc32)CC1` [Quetiapine hemifumarate] here?
**A.** 8.62

**Q.** `CN(C)CCc1c[nH]c2ccc(Cn3cncn3)cc12` [Rizatriptan benzoate] was tested. Which combined optomotor response did it give?
**A.** 6.97

**Q.** For `Brc1c(NC2=NCCN2)ccc2nccnc12`, which combined optomotor response is on record?
**A.** 5.01

**Q.** How did the combined optomotor response turn out when `Cc1ccsc1C(=CCCN1CCC[C@@H](C(=O)O)C1)c1sccc1C` [Tiagabine hydrochloride] was run?
**A.** 8.29

**Q.** How did the combined optomotor response turn out when `CCOc1nc2cccc(C(=O)O)c2n1Cc1ccc(-c2ccccc2-c2nnn[nH]2)cc1` [Candesartan] was run?
**A.** 7.2

**Q.** `Nc1nc(NC2CC2)c2ncn([C@H]3C=C[C@@H](CO)C3)c2n1` [Abacavir hemisulfate] was tested. Which combined optomotor response did it give?
**A.** 4.25

**Q.** How did the combined optomotor response turn out when `Nc1nc(Cl)nc2c1ncn2[C@@H]1O[C@H](CO)[C@@H](O)[C@@H]1F` [Clofarabine] was run?
**A.** 4.66

**Q.** With `CCCCCOC(=O)Nc1nc(=O)n([C@@H]2O[C@H](C)[C@@H](O)[C@H]2O)cc1F` [Capecitabine] as the molecule, how does the combined optomotor response read?
**A.** 4.98

**Q.** With `CC(C)N(CCCCOCC(=O)NS(C)(=O)=O)c1cnc(-c2ccccc2)c(-c2ccccc2)n1` [Selexipag] as the molecule, how does the combined optomotor response read?
**A.** 4.06

**Q.** Which combined optomotor response does the source give for `CN1CCC[C@@H]1CCO[C@](C)(c1ccccc1)c1ccc(Cl)cc1` [Clemastine fumarate] here?
**A.** 7.99

**Q.** `CN(CCOc1ccc(CC2SC(=O)NC2=O)cc1)c1ccccn1` (centres undefined) [Rosiglitazone] was tested. Which combined optomotor response did it give?
**A.** 3.93

**Q.** With `O=C(c1ccc(OCCN2CCCCC2)cc1)c1c(-c2ccc(O)cc2)sc2cc(O)ccc12` [Raloxifene hydrochloride] as the molecule, how does the combined optomotor response read?
**A.** -1.27

**Q.** For `C=C1[C@H](CO)[C@@H](O)C[C@@H]1n1cnc2c(=O)[nH]c(N)nc21` [Entecavir], which combined optomotor response is on record?
**A.** 3.44

**Q.** How did the combined optomotor response turn out when `C[C@H](Cc1cc2c(c(C(N)=O)c1)N(CCCO)CC2)NCCOc1ccccc1OCC(F)(F)F` [Silodosin] was run?
**A.** 9.04

**Q.** `CC/C(=C(\c1ccccc1)c1ccc(OCCN(C)C)cc1)c1ccccc1` [Tamoxifen citrate] was tested. Which combined optomotor response did it give?
**A.** -10.7

**Q.** For `CC(C)c1nc(CN(C)C(=O)N[C@H](C(=O)N[C@@H](Cc2ccccc2)C[C@H](O)[C@H](Cc2ccccc2)NC(=O)OCc2cncs2)C(C)C)cs1` [Ritonavir], which combined optomotor response is on record?
**A.** 3.14

**Q.** `COc1c(C)c2c(c(O)c1C/C=C(\C)CCC(=O)O)C(=O)OC2` [Mycophenolic acid] was tested. Which combined optomotor response did it give?
**A.** 7.6

**Q.** For `CCCCC1=NC2(CCCC2)C(=O)N1Cc1ccc(-c2ccccc2-c2nnn[nH]2)cc1` [Irbesartan], which combined optomotor response is on record?
**A.** -4.91

**Q.** For `COc1ccc(-c2ccc3cc(C(=O)O)ccc3c2)cc1C12CC3CC(CC(C3)C1)C2` [Adapalene], which combined optomotor response is on record?
**A.** 0.129

**Q.** How did the combined optomotor response turn out when `Cc1ccc(O)c([C@H](CCN(C(C)C)C(C)C)c2ccccc2)c1` [Tolterodine L-tartrate] was run?
**A.** -1.96

**Q.** With `C#C[C@]1(O)CC[C@H]2[C@@H]3CCC4=CC(=O)CC[C@@H]4[C@H]3CC[C@@]21CC` [Levonorgestrel] as the molecule, how does the combined optomotor response read?
**A.** 6.62

**Q.** Which combined optomotor response does the source give for `CC(C)(C(=O)c1cccnc1)c1cccnc1` [Metyrapone] here?
**A.** -5.86

**Q.** How did the combined optomotor response turn out when `CN1CC2c3ccccc3Oc3ccc(Cl)cc3C2C1` (centres undefined) [Asenapine maleate] was run?
**A.** -7.09

**Q.** For `Nc1nc(F)nc2c1ncn2[C@@H]1O[C@H](CO)[C@@H](O)[C@@H]1O` [Fludarabine], which combined optomotor response is on record?
**A.** -1.67

**Q.** Which combined optomotor response does the source give for `COc1cc(Nc2c(C#N)cnc3cc(OCCCN4CCN(C)CC4)c(OC)cc23)c(Cl)cc1Cl` [Bosutinib] here?
**A.** 0.386

**Q.** With `COC(c1ccccc1)(c1ccccc1)[C@H](Oc1nc(C)cc(C)n1)C(=O)O` [Ambrisentan] as the molecule, how does the combined optomotor response read?
**A.** 0.559

**Q.** How did the combined optomotor response turn out when `CC1(C)O[C@@H]2[C@@H](CO[C@@]3(COS(N)(=O)=O)OC(C)(C)O[C@@H]23)O1` [Topiramate] was run?
**A.** -3.96

**Q.** `CC#C[C@]1(O)CC[C@H]2[C@@H]3CCC4=CC(=O)CCC4=C3[C@@H](c3ccc(N(C)C)cc3)C[C@@]21C` [Mifepristone] was tested. Which combined optomotor response did it give?
**A.** 8.07

**Q.** How did the combined optomotor response turn out when `CCOC(=O)[C@H](CCc1ccccc1)N[C@H]1CCc2ccccc2N(CC(=O)O)C1=O` [Benazepril hydrochloride] was run?
**A.** 5.66

**Q.** With `CC(c1cc2ccccc2s1)N(O)C(N)=O` (centres undefined) [Zileuton] as the molecule, how does the combined optomotor response read?
**A.** -0.859

**Q.** Which combined optomotor response does the source give for `CN(C)CC/C=C1/c2ccccc2COc2ccc(CC(=O)O)cc21` [Olopatadine hydrochloride] here?
**A.** 8.84

**Q.** How did the combined optomotor response turn out when `COCCCOc1cc(C[C@@H](C[C@H](N)[C@@H](O)C[C@H](C(=O)NCC(C)(C)C(N)=O)C(C)C)C(C)C)ccc1OC` [Aliskiren hemifumarate] was run?
**A.** 1.73

**Q.** How did the combined optomotor response turn out when `O=C(NCC1CCCCN1)c1cc(OCC(F)(F)F)ccc1OCC(F)(F)F` (centres undefined) [Flecainide acetate] was run?
**A.** 2.85
